The results in this text go back to PubChem BioAssay AID651957 (The Scripps Research Institute Molecular Screening Center, 2012).

The structures appear in SMILES notation. In all, about 370,000 compounds went through this assay and about 620 (0.17%) were called active. This is one part of a sample in which actives are shown more often than they occur.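 The calls were made as follows: active = inhibition above the mean inhibition of all tested compounds plus 3 SD, set per campaign (cut at about 52% in these data); inactive = the rest.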

For this assay, the target named is Nuclear receptor coactivator 2 (Homo sapiens) (UniProt Q15596). The experiment in a line: decrease of SRC2 fusion reporter luminescence – cell-based, SRC2 inhibitor project, primary screen (AID 651957).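 Also: 0% = DMSO treated cells and 100% = cells given Gossypol at 36 µM.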 The conditions noted are these: HEK293 GAL4-SRC2 luciferase reporter, at 9 µM, active compounds read high. For orientation: In a reporter assay the amount or activity of a reporter protein is the signal.
Sequence of Nuclear receptor coactivator 2 (Homo sapiens) (Q15596 whole entry, looked up, the tested form may be a part): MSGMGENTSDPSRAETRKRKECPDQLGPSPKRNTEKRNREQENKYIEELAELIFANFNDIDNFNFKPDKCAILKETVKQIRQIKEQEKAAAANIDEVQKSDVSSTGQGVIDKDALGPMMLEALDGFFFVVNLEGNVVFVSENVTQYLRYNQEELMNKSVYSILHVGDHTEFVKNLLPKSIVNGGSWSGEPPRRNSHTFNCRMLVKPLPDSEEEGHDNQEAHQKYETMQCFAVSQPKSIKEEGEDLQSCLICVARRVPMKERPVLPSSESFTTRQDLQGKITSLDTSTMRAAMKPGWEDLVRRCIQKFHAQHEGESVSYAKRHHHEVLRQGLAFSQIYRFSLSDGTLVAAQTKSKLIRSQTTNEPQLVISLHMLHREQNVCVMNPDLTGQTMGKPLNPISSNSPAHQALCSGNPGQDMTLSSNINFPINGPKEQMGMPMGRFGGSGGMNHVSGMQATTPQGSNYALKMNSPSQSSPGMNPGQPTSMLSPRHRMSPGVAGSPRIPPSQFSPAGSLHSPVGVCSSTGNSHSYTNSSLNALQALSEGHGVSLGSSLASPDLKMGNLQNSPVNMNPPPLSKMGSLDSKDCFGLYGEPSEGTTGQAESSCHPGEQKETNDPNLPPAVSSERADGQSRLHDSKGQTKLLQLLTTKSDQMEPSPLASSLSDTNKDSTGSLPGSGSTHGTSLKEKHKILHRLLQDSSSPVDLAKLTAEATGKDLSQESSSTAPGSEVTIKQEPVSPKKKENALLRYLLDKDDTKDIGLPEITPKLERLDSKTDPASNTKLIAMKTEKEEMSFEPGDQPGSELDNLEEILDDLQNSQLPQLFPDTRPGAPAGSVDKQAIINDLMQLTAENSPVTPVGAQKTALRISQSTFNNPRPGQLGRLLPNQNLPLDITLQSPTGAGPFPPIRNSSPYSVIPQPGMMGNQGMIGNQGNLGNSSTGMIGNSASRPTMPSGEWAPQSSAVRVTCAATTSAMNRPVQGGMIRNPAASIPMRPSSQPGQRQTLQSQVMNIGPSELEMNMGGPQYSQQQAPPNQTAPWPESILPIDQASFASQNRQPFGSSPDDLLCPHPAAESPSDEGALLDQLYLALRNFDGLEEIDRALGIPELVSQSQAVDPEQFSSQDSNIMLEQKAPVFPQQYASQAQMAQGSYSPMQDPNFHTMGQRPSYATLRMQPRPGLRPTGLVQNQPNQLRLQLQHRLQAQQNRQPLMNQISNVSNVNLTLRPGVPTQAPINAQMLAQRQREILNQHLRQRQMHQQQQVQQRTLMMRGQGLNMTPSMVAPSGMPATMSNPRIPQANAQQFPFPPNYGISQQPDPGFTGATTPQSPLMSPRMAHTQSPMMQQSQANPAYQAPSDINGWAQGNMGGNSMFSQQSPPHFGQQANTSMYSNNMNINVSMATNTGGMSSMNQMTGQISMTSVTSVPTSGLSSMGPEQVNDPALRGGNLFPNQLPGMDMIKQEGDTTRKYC
As for `COC1C(O)C(C)OC(OC2CCC3(C=O)C(CCC4C3CCC3(C)C(C5=CC(=O)OC5)CCC43O)C2)C1O` (stereo not given), the inhibition (in general, the drop in the measured response relative to a control, in per cent) is 55% (active). The value for `COP(=O)(Sc1ccccc1)C(Cc1ccccc1)NC(=O)OCc1ccccc1` (stereo not given) was 2.58% (inactive). Turning to `Cc1ccccc1CCC[C@@H](CC1CCCCC1)CN(C)C(=O)Oc1ccccc1`, the inhibition is -0.22% (inactive). For `CC(C)n1c(=O)c(C=Nc2ccc(Br)cc2)c(O)n(Cc2ccco2)c1=O` the value was 8.44% (inactive); for `CCN1CCN(C(=O)Cc2coc3cc(C)cc(C)c23)CC1`, -5.27% (inactive).

Turning to `CC1([N+](=O)[O-])COP(=O)(Nc2ccc(F)cc2)OC1` (stereo not given), the inhibition was -54.9% (inactive). As for `CCC(C)(O)C(=O)OC1C(=O)OC2CC3C(C)=CC(=O)C(O)C3(C)C3C4(O)OCC23C1C(C)C4O` (stereo not given), the inhibition is 74.8% (active). The value for `C[C@]12CC[C@H](O)C[C@H]1CC[C@@H]1C2CC[C@]2(C)[C@@H](C3=CC(=O)OC3)[C@@H](O)C[C@]12O` (stereo not given in full) was 10.7% (inactive). For `O=C(COc1ccc2ccccc2c1)N1CCN(Cc2ccncc2)CC1` the value was 9.05% (inactive).

Consider `Brc1ccc2c(c1)CNCc1cnnn1-2`, for which the inhibition is -46.2% (inactive).
